{"source": "the supplement of paper PMC3842684", "data": [{"tested_on": "P. falciparum NF54-pfs16-GFP early (I-III) stage gametocytes", "assay": "relative % inhibition of viable gametocyte number; higher = more gametocytocidal", "settings": "0.5 µM; stage: early (I-III) gametocyte; incubation 72 h", "in_short": "(§1)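 In 384-well poly-D-lysine imaging plates, NF54 pfs16-GFP gametocytes (magnet-isolated, early I/IIa on day 2 or late on day 8; 10% parasitaemia, 0.1% haematocrit) received compound in duplicate at 5 or 0.5 µM. Plates stood 72 h at 37°C in 5% CO2 and 5% O2, then overnight with MitoTracker Red before confocal imaging, where elongated GFP objects with MitoTracker signal above cut-off counted as viable. Relative inhibition was calculated against vehicle and positive-control wells on the same plate.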", "units": {"relative % inhibition": "%"}, "values": [{"molecule": "O=C(CCc1ccccc1)c1ccccc1OCC(O)CN1CCCCC1", "note": "(configuration not stated)", "relative % inhibition": 12.7}, {"molecule": "CCOc1cc2c(cc1OCC)C(c1cc(Cl)ccc1O)NCC2", "note": "(configuration not stated)", "relative % inhibition": 13}, {"molecule": "COc1ccc(-n2ccnc2SCC(=O)Nc2cc(C)ccc2C)c(OC)c1", "relative % inhibition": 3.61}, {"molecule": "COc1ccc(C)c2sc(N(Cc3cccnc3)C(=O)c3ccc(C#N)cc3)nc12", "relative % inhibition": 11.9}, {"molecule": "COc1ccc(C(=O)C2CC2c2ccc(Cl)cc2)cc1", "note": "(configuration not stated)", "relative % inhibition": 8.75}, {"molecule": "CCc1ccc(Nc2cc(C)nc3nc(C)nn23)cc1", "relative % inhibition": -3.8}, {"molecule": "COc1ccc(NC(=O)C2c3ccccc3C(=O)N(CC(C)C)C2c2cccs2)cc1Cl", "note": "(configuration not stated)", "relative % inhibition": 42.8}, {"molecule": "COc1ccc(C(C)=O)cc1N1C(=O)C2C(C1=O)C1(c3ccccc3)C(=O)C2(c2ccccc2)C(c2ccc(C)cc2)=C1c1ccc(C)cc1", "note": "(configuration not stated)", "relative % inhibition": 52.9}, {"molecule": "CCN(CC)c1ccc(NC(=O)c2cccs2)cc1", "relative % inhibition": -1.58}, {"molecule": "O=C1c2ccccc2-c2nnc(-c3ccc(Br)cc3)cc21", "relative % inhibition": 16.6}, {"molecule": "CCOC(=O)c1cnc2ccc(OC)cc2c1NCc1ccccc1", "relative % inhibition": 26.4}, {"molecule": "COc1ccc(CCN2C(=O)c3[nH]nc(-c4cc(Cl)c(C)cc4O)c3C2c2ccccc2F)cc1", "note": "(configuration not stated)", "relative % inhibition": 1.69}, {"molecule": "Cc1ccc(N2C3c4ccccc4N(S(=O)(=O)c4ccc(C)cc4)C2c2ccccc2N3S(=O)(=O)c2ccc(C)cc2)cc1", "relative % inhibition": 61}, {"molecule": "COc1cccc(Nc2nc(NCCO)c3ccccc3n2)c1", "relative % inhibition": 0}, {"molecule": "COc1cc(-c2nc(-c3ccc(Sc4ccccc4)cc3)c(-c3ccccc3)[nH]2)cc(OC)c1O", "relative % inhibition": 27}, {"molecule": "CCOC(=O)c1c(NC(=O)c2ccccc2)sc2c(O)c(CN(CC)CC)ccc12", "relative % inhibition": 28.6}, {"molecule": "Cc1cc(N(C)C)nc(Nc2ccc(NC(=O)Nc3ccccc3)cc2)n1", "relative % inhibition": 24.5}, {"molecule": "COc1ccc(-c2nonc2NC(=O)c2cccc(C)c2)cc1OC", "relative % inhibition": 15.3}, {"molecule": "CN1CCN(c2c3c(c(C#N)c4nc5ccccc5n24)CCC3)CC1", "relative % inhibition": -35.3}, {"molecule": "Nc1nc(Nc2cccc(F)c2)nc2ccccc12", "relative % inhibition": 5.49}, {"molecule": "Cc1cc(NC(=O)c2ccc(-c3ccccc3)cc2)no1", "relative % inhibition": -6.51}, {"molecule": "COc1ccc(C2c3ccc4ccccc4c3Oc3ncn(CCCn4ccnc4)c(=N)c32)cc1OC", "note": "(configuration not stated)", "relative % inhibition": 59.1}, {"molecule": "Brc1ccc(Nc2nc3ccccc3nc2Nc2ccc(Br)cc2)cc1", "relative % inhibition": 38.5}]}, {"tested_on": "P. falciparum NF54-pfs16-GFP early (I-III) stage gametocytes", "assay": "relative % inhibition of viable gametocyte number; higher = more gametocytocidal", "settings": "5 µM; stage: early (I-III) gametocyte; incubation 72 h", "in_short": "as §1", "units": {"relative % inhibition": "%"}, "values": [{"molecule": "CCC(O)c1ccc(Br)cc1NC(=O)c1cccc(Cl)c1", "note": "(configuration not stated)", "relative % inhibition": 93.3}, {"molecule": "Cc1c(C)n(Cc2ccc(F)cc2)c2ccc(C(=O)NCc3ccco3)cc12", "relative % inhibition": -8.91}, {"molecule": "Nc1ccn(C2O[C@H](CO)[C@@H](O)[C@H]2O)c(=O)n1", "note": "(some centres not stated)", "relative % inhibition": 9.7}, {"molecule": "c1ccc(-c2ccc(-c3nc4ccccc4[nH]3)cc2)cc1", "relative % inhibition": -6.39}, {"molecule": "OC(CNCC1CCCO1)Cn1c2ccc(Cl)cc2c2cc(Cl)ccc21", "note": "(configuration not stated)", "relative % inhibition": 31.6}, {"molecule": "Nc1ccc(-c2nc3cc(Cc4ccc5[nH]c(-c6ccc(N)cc6)nc5c4)ccc3[nH]2)cc1", "relative % inhibition": 100}, {"molecule": "O=C1C2=C(Nc3ccccc3SC2c2ccccc2)c2ccccc21", "note": "(configuration not stated)", "relative % inhibition": -12.7}, {"molecule": "CN(C)c1ccc(-c2nc3cc(N)ccc3[nH]2)cc1", "relative % inhibition": 18.8}, {"molecule": "CC1CCN(Cc2ccc(NC(=O)c3cc4ccc5cccnc5c4[nH]3)cc2)CC1", "relative % inhibition": 94}, {"molecule": "COC(=O)c1ccc(C2C3=C(O)CC(c4ccc(F)cc4)CC3=Nc3ccccc3N2C(=O)c2ccccc2)cc1", "note": "(configuration not stated)", "relative % inhibition": 103}, {"molecule": "O=C(Nc1ccc(Br)cc1)Nc1cccc(Cl)c1", "relative % inhibition": 26.8}, {"molecule": "O=C1c2ccc3c4c(ccc(c24)C(=O)N1CCCCO)C(=O)N(CCCCO)C3=O", "relative % inhibition": 4.23}, {"molecule": "O=C(NC1CCN(Cc2ccccc2)CC1)c1cc(C(=O)NC2CCN(Cc3ccccc3)CC2)cc(C(=O)NC2CCN(Cc3ccccc3)CC2)c1", "relative % inhibition": 82}, {"molecule": "FC(F)(F)c1cccc(Nc2nc3ccccc3nc2Nc2cccc(C(F)(F)F)c2)c1", "relative % inhibition": 102}, {"molecule": "COc1ccc(OC)c(C2C3=C(CC(C)(C)CC3=O)N(c3ccc(Cl)c(Cl)c3)C3=C2C(=O)CC(C)(C)C3)c1", "relative % inhibition": 67.1}, {"molecule": "COc1ccc(C=C2SC(=N)N(c3ccccc3OC)C2=O)cc1", "relative % inhibition": 63.6}, {"molecule": "O=C(CCc1ccccc1)c1ccccc1OCC(O)CN1CCCCC1", "note": "(configuration not stated)", "relative % inhibition": 96.8}, {"molecule": "CCOc1cc2c(cc1OCC)C(c1cc(Cl)ccc1O)NCC2", "note": "(configuration not stated)", "relative % inhibition": 102}, {"molecule": "COc1ccc(-n2ccnc2SCC(=O)Nc2cc(C)ccc2C)c(OC)c1", "relative % inhibition": -5.2}, {"molecule": "COc1ccc(C)c2sc(N(Cc3cccnc3)C(=O)c3ccc(C#N)cc3)nc12", "relative % inhibition": 35.9}, {"molecule": "COc1ccc(C(=O)C2CC2c2ccc(Cl)cc2)cc1", "note": "(configuration not stated)", "relative % inhibition": 79.1}, {"molecule": "CCc1ccc(Nc2cc(C)nc3nc(C)nn23)cc1", "relative % inhibition": -31}, {"molecule": "COc1ccc(NC(=O)C2c3ccccc3C(=O)N(CC(C)C)C2c2cccs2)cc1Cl", "note": "(configuration not stated)", "relative % inhibition": 90.9}, {"molecule": "COc1ccc(C(C)=O)cc1N1C(=O)C2C(C1=O)C1(c3ccccc3)C(=O)C2(c2ccccc2)C(c2ccc(C)cc2)=C1c1ccc(C)cc1", "note": "(configuration not stated)", "relative % inhibition": 93.5}, {"molecule": "CCN(CC)c1ccc(NC(=O)c2cccs2)cc1", "relative % inhibition": -23.9}, {"molecule": "O=C1c2ccccc2-c2nnc(-c3ccc(Br)cc3)cc21", "relative % inhibition": 10}, {"molecule": "CCOC(=O)c1cnc2ccc(OC)cc2c1NCc1ccccc1", "relative % inhibition": 17.1}, {"molecule": "COc1ccc(CCN2C(=O)c3[nH]nc(-c4cc(Cl)c(C)cc4O)c3C2c2ccccc2F)cc1", "note": "(configuration not stated)", "relative % inhibition": -0.844}, {"molecule": "Cc1ccc(N2C3c4ccccc4N(S(=O)(=O)c4ccc(C)cc4)C2c2ccccc2N3S(=O)(=O)c2ccc(C)cc2)cc1", "relative % inhibition": 95.1}, {"molecule": "COc1cccc(Nc2nc(NCCO)c3ccccc3n2)c1", "relative % inhibition": -12.9}, {"molecule": "COc1cc(-c2nc(-c3ccc(Sc4ccccc4)cc3)c(-c3ccccc3)[nH]2)cc(OC)c1O", "relative % inhibition": 86.1}, {"molecule": "CCOC(=O)c1c(NC(=O)c2ccccc2)sc2c(O)c(CN(CC)CC)ccc12", "relative % inhibition": 94.9}, {"molecule": "Cc1cc(N(C)C)nc(Nc2ccc(NC(=O)Nc3ccccc3)cc2)n1", "relative % inhibition": 8.02}, {"molecule": "COc1ccc(-c2nonc2NC(=O)c2cccc(C)c2)cc1OC", "relative % inhibition": 39.2}, {"molecule": "CN1CCN(c2c3c(c(C#N)c4nc5ccccc5n24)CCC3)CC1", "relative % inhibition": -26.5}, {"molecule": "Nc1nc(Nc2cccc(F)c2)nc2ccccc12", "relative % inhibition": -3.66}, {"molecule": "Cc1cc(NC(=O)c2ccc(-c3ccccc3)cc2)no1", "relative % inhibition": 24.9}, {"molecule": "COc1ccc(C2c3ccc4ccccc4c3Oc3ncn(CCCn4ccnc4)c(=N)c32)cc1OC", "note": "(configuration not stated)", "relative % inhibition": -9.76}, {"molecule": "Brc1ccc(Nc2nc3ccccc3nc2Nc2ccc(Br)cc2)cc1", "relative % inhibition": 103}]}]}
